Legend:
Format in all cases: functional
[1] = target: Solute carrier family 2, facilitated glucose transporter member 1 (Homo sapiens) (UniProt P11166); experiment: ST_JUDE_LEISH: Cytotoxicity at 2uM final concentration against transgenic Leishmania Mexicana promastigotes LmGLUT1 that are glucose transport deficient and complemented with the human glucose transporter GLUT1. Activity is measured by DNA content using SYBR green in vitro
[2] = target: Hexose transporter 1 (Plasmodium falciparum) (UniProt O97467); experiment: ST_JUDE_LEISH: Cytotoxicity at 2uM final concentration against transgenic Leishmania Mexicana promastigotes LmPfHT that are glucose transport deficient and complemented with the Plasmodium falciparum hexose transporter. Activity is measured by DNA content using SYBR green in vitro
[3] = target: Glucose transporter (Leishmania mexicana) (UniProt O61059); experiment: ST_JUDE_LEISH: Cytotoxicity at 2uM final concentration against transgenic Leishmania Mexicana promastigotes LmGT2 that are glucose transport deficient and complemented with the L. Mexicana glucose transporter 2. Activity is measured by DNA content using SYBR green in vitro

Chain of Solute carrier family 2, facilitated glucose transporter member 1 (Homo sapiens) (P11166 whole entry): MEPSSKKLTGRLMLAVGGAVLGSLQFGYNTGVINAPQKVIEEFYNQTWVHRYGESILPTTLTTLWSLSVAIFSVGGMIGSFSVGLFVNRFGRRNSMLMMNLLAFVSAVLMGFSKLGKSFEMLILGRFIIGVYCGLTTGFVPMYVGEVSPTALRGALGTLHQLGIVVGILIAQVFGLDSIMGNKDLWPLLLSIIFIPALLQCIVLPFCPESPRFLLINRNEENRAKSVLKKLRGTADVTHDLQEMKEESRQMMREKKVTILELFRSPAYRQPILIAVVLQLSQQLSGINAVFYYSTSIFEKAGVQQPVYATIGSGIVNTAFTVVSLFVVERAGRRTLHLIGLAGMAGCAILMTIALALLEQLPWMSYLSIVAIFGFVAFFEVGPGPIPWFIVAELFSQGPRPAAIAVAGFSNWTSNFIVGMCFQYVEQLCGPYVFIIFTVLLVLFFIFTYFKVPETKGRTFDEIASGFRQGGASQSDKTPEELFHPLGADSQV

Cc1cc(C)c(S(=O)(=O)N2CCCCC(c3cccc(C(F)(F)F)c3)=N2)c(C)c1
inhibition [1]: 1.84%
inhibition [2]: 1.41%
inhibition [3]: 1.47%

O=S(=O)(NCCN1CCCC1)c1cccc(-c2cccc(CNCc3ccccc3)c2)c1
inhibition [1]: 20%
inhibition [2]: 17.2%
inhibition [3]: 11.7%

O=C(/C=C/c1ccc(C(F)(F)F)cc1)NCCCCCN1CCCN(C(=O)Nc2ccc(F)c(Cl)c2)CC1
inhibition [1]: 1.19%
inhibition [2]: 1.85%
inhibition [3]: 0.39%

CC(C)CN(c1nc(C(=O)NNC(=O)[C@H](CC2CC2)NC(=O)c2cc3cc(OCCN(C)C)ccc3o2)cs1)C1CC1
inhibition [1]: 6.19%
inhibition [2]: 6.53%
inhibition [3]: 7.9%

Cc1cccc2nc(-c3cccc(-c4cccc(NC(=O)c5csnn5)c4)c3)[nH]c12
inhibition [1]: 4.92%
inhibition [2]: 1.69%
inhibition [3]: -0.76%

CC(CN1CCN(C)CC1)C(=O)Nc1ccc(-c2ccc(-c3nc4cc(C(F)(F)F)ccc4[nH]3)cc2)cc1 (stereo not given)
inhibition [1]: 6.67%
inhibition [2]: 4.86%
inhibition [3]: 2.49%

Brc1ccc(Nc2ccnc3cc(-c4nccs4)ccc23)cc1Oc1ccnc2cc(-c3nccs3)ccc12
inhibition [1]: 1.77%
inhibition [2]: 2.1%
inhibition [3]: -0.86%

O=C(CCc1cccnc1)Nc1ccc(-c2cccc(-c3nc4cc(F)ccc4[nH]3)c2)cc1
inhibition [1]: 10.7%
inhibition [2]: 9.99%
inhibition [3]: 8.65%

Cc1ccc(C(=O)Nc2ccc(Nc3ccnc4cc(-c5nccs5)ccc34)cc2O)cc1
inhibition [1]: 6.24%
inhibition [2]: 3.22%
inhibition [3]: 1.89%

COc1cc(C2CCN(CCCCNC(=O)c3ccc(NC(=O)c4ccc(Cl)c(Cl)c4)cc3)CC2)ccc1OC(C)C
inhibition [1]: 1.53%
inhibition [2]: 4.29%
inhibition [3]: 1.53%
